Test in all cases: DAPPL (digital affinity profiling via proximity ligation, sequencing); 10 mM Tris-HCl pH 7.5, 50 mM NaCl, 1 mM DTT, 4% glycerol, room temperature, 30 min; GST-TFs on glutathione beads, 16-mer random dsDNA library, 0.1% formaldehyde crosslink after washing; high values mean tight binding
In one assay the target is T1, FEV (Homo sapiens, UniProt Q99581 1-238).
T1 sequence: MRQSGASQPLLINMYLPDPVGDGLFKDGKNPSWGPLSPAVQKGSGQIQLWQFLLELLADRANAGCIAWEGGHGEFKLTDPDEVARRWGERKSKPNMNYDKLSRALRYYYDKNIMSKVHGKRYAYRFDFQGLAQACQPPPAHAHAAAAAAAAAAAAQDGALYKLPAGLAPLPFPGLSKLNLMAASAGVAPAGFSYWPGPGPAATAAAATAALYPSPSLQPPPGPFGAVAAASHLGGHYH
Conditions: protein: recombinant; tags: N-terminal GST; dsDNA, one strand shown. The procedure, abridged:
(§1)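 Beads coated with glutathione captured GST-fused human transcription factors that had been expressed in yeast, and the factors were then given DNA barcodes and pooled with a tag-only sample. The pools were incubated with 200 nmole of a random double-stranded 16-mer DNA library in Tris/NaCl/DTT/glycerol buffer for 30 min at room temperature, washed, crosslinked with 0.1% formaldehyde and proximity-ligated with BsaI/T4 ligase at 37 °C for 1 h. PCR amplification and Illumina NextSeq500 sequencing came last. Binding signal is each hexamer's read frequency for a factor divided by its frequency for the tag-only sample.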

The next assay addresses ETV5 (Homo sapiens, UniProt P41161 1-510). The following applies: protein: recombinant; tags: N-terminal GST; dsDNA, one strand shown. A digest of the protocol: as §1
The target of another assay is HSF1 (Homo sapiens, UniProt Q00613 1-529). Conditions: protein: recombinant; tags: N-terminal GST; chain copies: 3; dsDNA, one strand shown. A digest of the protocol:
as §1

The next assay deals with T2, SPIC (Homo sapiens, UniProt Q8N5J4 1-248).
T2 sequence: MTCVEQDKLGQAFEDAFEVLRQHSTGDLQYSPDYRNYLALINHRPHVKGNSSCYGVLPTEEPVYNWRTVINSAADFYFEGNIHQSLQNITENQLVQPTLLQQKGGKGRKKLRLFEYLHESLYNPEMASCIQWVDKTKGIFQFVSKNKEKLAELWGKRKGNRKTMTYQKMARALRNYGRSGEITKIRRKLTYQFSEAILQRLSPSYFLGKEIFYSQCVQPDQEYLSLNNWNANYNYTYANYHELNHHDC
Conditions: protein: recombinant; tags: N-terminal GST; dsDNA, one strand shown. A digest of the protocol: as §1

In a further assay the target is ELF4 (Homo sapiens, UniProt Q99607 1-663). Conditions: protein: recombinant; tags: N-terminal GST; dsDNA, one strand shown. A digest of the protocol: as §1
In another assay the target is T3, ELK4 (Homo sapiens, UniProt P28324-2 1-405).
T3 sequence: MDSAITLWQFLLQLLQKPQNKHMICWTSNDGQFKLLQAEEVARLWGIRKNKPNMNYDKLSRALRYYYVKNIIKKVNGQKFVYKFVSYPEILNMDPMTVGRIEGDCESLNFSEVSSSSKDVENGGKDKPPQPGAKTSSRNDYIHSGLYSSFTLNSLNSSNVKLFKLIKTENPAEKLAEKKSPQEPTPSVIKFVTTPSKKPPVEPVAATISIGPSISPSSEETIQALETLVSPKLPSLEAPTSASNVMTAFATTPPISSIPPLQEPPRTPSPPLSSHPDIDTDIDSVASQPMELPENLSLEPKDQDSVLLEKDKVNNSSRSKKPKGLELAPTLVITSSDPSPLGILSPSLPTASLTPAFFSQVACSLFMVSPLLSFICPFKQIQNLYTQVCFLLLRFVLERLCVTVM
Conditions: protein: recombinant; tags: N-terminal GST; dsDNA, one strand shown. A digest of the protocol: as §1

A further assay addresses T4, ETV2 (Homo sapiens, UniProt O00321 1-342).
T4 sequence: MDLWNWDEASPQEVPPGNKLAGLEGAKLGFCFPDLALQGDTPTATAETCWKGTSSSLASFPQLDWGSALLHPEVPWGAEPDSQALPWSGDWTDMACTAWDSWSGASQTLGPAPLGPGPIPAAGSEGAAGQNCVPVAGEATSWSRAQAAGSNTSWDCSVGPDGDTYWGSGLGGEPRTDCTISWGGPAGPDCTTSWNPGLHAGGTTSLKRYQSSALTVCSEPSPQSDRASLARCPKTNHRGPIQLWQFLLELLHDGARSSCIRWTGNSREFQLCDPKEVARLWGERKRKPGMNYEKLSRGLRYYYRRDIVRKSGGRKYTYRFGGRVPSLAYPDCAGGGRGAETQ
The following applies: protein: recombinant; tags: N-terminal GST; dsDNA, one strand shown. The procedure, abridged:
as §1

Another assay addresses T5, ELF3 (Homo sapiens, UniProt P78545 1-371).
T5 sequence: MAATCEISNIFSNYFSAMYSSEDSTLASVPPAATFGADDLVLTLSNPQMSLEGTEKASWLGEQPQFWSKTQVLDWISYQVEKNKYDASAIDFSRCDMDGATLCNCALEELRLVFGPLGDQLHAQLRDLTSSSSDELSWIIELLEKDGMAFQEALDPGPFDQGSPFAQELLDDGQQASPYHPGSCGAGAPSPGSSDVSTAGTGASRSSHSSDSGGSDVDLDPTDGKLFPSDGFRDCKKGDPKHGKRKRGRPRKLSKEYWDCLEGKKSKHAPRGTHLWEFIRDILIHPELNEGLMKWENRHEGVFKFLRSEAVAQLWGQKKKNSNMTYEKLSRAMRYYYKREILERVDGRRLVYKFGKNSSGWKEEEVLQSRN
Conditions: protein: recombinant; tags: N-terminal GST; dsDNA, one strand shown. A digest of the protocol: as §1

A further assay has as its target CRX (Homo sapiens, UniProt O43186 1-299). Conditions: protein: recombinant; tags: N-terminal GST; dsDNA, one strand shown. The procedure, abridged:
as §1

Another assay addresses ETV1 (Homo sapiens, UniProt P50549 1-477). The following applies: protein: recombinant; tags: N-terminal GST; dsDNA, one strand shown. A digest of the protocol:
as §1

Another assay has as its target T6, ERF (Homo sapiens, UniProt P50548 1-548).
T6 sequence: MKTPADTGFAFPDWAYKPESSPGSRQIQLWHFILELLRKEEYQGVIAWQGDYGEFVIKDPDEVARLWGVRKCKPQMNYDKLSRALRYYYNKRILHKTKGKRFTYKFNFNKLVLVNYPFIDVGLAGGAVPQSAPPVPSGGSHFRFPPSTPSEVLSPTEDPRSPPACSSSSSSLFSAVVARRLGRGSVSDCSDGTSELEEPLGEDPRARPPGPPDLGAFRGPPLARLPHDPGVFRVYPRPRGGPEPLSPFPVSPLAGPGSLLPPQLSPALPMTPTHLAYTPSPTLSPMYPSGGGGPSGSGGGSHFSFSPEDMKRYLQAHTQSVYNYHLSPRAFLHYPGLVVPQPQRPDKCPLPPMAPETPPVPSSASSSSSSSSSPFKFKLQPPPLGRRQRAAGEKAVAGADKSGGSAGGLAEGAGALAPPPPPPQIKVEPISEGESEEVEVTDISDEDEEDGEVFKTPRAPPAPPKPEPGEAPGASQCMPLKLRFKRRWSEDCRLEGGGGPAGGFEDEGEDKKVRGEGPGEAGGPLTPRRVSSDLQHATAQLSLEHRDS
The following applies: protein: recombinant; tags: N-terminal GST; dsDNA, one strand shown. A digest of the protocol:
as §1

The target of the next assay is T7, ETV3L (Homo sapiens, UniProt Q6ZN32 1-361).
T7 sequence: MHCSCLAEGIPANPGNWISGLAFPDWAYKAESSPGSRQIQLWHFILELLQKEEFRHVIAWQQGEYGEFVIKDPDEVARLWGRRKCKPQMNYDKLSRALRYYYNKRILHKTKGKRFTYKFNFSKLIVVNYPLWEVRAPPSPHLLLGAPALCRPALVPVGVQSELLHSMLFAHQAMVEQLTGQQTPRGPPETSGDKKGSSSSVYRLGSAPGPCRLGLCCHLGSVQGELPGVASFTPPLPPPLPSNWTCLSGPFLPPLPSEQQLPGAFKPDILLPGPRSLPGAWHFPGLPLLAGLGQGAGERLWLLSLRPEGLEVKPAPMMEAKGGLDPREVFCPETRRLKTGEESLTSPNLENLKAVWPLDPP
The following applies: protein: recombinant; tags: N-terminal GST; dsDNA, one strand shown. The procedure, abridged:
as §1

For another assay, the target named is T8, ETS2 (Homo sapiens, UniProt P15036 1-469).
T8 sequence: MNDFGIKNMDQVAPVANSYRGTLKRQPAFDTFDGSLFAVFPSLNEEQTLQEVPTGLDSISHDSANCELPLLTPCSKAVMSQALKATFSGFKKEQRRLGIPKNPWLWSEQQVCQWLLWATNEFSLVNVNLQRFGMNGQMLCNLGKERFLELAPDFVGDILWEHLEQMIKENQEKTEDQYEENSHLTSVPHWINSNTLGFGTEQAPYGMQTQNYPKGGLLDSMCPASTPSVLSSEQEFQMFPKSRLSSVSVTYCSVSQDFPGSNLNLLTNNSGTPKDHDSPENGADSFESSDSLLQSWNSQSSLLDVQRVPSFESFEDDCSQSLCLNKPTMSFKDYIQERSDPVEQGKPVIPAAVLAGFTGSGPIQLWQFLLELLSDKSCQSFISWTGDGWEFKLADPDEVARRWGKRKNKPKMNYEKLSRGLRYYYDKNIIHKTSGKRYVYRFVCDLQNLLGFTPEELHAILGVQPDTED
The following applies: protein: recombinant; tags: N-terminal GST; dsDNA, one strand shown. The procedure, abridged: as §1

For another assay, the target named is T9, SPDEF (Homo sapiens, UniProt O95238 1-335).
T9 sequence: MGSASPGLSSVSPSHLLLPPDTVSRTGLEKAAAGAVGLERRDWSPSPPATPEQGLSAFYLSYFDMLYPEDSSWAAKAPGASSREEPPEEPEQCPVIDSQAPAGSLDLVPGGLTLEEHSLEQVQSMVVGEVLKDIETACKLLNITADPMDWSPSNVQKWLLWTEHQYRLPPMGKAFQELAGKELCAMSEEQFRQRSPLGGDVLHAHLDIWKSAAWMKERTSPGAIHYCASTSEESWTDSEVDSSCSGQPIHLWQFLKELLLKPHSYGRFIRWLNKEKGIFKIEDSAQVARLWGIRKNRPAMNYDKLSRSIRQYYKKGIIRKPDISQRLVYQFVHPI
The following applies: protein: recombinant; tags: N-terminal GST; dsDNA, one strand shown. A digest of the protocol:
as §1

A further assay deals with T10, ETV7 (Homo sapiens, UniProt Q9Y603 1-341).
T10 sequence: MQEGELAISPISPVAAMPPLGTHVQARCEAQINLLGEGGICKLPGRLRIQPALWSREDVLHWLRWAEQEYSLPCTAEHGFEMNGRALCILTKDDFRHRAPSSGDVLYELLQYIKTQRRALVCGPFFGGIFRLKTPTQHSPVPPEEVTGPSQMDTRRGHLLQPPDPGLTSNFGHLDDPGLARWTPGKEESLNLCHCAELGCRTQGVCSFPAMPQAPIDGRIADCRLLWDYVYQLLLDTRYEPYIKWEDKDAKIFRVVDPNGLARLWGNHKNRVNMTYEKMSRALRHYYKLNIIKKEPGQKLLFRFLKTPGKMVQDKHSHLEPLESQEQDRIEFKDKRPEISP
Conditions: protein: recombinant; tags: N-terminal GST; dsDNA, one strand shown. The procedure, abridged: as §1

The target of another assay is T11, ELF5 (Homo sapiens, UniProt Q9UKW6-2 1-255).
T11 sequence: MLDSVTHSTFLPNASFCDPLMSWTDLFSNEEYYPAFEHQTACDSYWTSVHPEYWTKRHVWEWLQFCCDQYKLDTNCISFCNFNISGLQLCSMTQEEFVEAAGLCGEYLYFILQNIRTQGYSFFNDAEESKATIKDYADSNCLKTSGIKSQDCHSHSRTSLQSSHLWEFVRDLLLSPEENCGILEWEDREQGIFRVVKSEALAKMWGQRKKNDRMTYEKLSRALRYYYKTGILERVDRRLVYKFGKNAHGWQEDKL
The following applies: protein: recombinant; tags: N-terminal GST; dsDNA, one strand shown. The procedure, abridged: as §1

A further assay concerns the target T12, ETV3 (Homo sapiens, UniProt P41162-2 1-143).
T12 sequence: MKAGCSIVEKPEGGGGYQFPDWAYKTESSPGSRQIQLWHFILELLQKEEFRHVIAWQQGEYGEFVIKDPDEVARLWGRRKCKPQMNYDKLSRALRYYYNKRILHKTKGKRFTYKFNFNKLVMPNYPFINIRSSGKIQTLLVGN
The following applies: protein: recombinant; tags: N-terminal GST; dsDNA, one strand shown. The procedure, abridged: as §1

Another assay concerns the target ETV6 (Homo sapiens, UniProt P41212 1-452). Conditions: protein: recombinant; tags: N-terminal GST; dsDNA, one strand shown. A digest of the protocol: as §1

Sequence of CRX (O43186 whole entry): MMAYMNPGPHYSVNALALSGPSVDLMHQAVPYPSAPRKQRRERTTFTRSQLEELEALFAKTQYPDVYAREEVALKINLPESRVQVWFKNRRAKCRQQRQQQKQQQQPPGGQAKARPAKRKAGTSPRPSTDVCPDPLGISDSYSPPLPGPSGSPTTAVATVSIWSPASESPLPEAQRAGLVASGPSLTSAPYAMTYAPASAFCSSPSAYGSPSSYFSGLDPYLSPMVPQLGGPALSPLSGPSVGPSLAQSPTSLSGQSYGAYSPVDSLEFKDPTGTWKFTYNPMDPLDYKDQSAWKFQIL
Sequence of ETV6 (P41212 whole entry): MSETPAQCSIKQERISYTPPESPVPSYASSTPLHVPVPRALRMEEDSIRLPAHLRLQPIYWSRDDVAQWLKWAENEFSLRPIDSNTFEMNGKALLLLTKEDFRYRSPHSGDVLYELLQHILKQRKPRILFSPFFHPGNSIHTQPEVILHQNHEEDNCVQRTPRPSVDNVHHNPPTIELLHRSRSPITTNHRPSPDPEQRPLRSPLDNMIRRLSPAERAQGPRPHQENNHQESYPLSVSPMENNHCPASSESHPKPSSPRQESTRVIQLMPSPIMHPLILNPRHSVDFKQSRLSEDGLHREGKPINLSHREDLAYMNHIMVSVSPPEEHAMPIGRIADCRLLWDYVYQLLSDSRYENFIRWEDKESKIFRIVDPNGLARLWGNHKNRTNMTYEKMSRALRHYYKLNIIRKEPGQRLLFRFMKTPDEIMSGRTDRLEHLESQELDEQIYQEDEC
Sequence of ELF4 (Q99607 whole entry): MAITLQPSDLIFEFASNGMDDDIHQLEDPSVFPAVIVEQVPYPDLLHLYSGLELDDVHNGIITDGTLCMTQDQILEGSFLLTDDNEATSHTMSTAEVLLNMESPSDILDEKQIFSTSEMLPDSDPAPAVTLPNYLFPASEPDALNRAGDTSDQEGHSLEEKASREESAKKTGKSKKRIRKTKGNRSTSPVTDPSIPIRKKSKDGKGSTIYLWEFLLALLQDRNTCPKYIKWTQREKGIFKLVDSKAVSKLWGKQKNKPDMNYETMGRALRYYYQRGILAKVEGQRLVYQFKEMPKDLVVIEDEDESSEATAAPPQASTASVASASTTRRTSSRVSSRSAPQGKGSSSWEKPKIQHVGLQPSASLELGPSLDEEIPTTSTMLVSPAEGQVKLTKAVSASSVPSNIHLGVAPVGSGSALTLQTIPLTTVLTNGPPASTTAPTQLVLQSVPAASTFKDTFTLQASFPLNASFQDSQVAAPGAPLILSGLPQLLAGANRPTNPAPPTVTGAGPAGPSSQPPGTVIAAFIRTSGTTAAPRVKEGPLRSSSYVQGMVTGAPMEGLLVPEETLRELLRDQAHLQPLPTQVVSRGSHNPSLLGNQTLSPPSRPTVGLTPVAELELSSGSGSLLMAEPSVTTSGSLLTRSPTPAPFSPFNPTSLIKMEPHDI
Sequence of ETV5 (P41161 whole entry): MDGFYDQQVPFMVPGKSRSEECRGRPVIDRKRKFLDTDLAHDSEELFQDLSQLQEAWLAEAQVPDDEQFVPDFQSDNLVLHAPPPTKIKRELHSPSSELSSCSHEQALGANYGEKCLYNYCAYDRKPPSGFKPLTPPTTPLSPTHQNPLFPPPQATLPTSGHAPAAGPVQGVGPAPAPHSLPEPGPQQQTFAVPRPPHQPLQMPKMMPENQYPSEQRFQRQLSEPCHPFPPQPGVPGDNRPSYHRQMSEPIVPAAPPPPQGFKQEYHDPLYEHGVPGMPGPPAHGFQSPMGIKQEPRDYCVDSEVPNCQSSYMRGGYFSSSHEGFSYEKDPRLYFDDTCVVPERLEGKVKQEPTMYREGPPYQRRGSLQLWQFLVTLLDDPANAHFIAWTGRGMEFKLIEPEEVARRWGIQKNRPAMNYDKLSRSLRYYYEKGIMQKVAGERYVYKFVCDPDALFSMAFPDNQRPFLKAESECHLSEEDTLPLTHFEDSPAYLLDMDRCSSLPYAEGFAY
Sequence of ETV1 (P50549 whole entry): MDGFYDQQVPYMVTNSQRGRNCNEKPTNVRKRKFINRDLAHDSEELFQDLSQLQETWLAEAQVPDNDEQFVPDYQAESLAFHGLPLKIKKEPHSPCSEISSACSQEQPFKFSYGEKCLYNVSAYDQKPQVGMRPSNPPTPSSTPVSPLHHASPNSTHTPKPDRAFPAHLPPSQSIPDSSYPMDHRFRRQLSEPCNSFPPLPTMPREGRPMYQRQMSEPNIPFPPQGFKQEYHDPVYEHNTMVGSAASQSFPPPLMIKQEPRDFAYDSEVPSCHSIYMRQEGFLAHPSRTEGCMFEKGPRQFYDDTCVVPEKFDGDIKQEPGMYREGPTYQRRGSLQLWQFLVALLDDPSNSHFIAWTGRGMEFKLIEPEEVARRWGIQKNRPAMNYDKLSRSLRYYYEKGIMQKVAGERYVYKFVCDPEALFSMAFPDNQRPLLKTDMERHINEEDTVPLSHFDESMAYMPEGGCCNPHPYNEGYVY
Sequence of HSF1 (Q00613 whole entry): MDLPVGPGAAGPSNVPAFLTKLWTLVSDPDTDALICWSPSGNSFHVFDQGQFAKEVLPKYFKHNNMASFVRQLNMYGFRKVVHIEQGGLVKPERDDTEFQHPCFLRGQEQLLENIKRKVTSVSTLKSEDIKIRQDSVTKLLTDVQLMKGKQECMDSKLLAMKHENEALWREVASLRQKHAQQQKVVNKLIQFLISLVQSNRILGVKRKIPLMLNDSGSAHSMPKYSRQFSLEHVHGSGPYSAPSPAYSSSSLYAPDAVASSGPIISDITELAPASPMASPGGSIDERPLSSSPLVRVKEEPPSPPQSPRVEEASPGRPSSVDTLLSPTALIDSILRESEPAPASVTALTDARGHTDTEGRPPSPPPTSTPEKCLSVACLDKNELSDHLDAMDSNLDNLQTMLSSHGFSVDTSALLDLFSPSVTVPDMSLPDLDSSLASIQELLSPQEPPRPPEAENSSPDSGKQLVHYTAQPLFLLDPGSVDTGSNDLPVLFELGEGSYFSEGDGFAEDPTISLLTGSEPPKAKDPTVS

As to TACGTA, the binding signal with FEV was 1.27 fold enrichment (6-mer frequency, TF over GST control); with ETV5, 1.37 fold enrichment (6-mer frequency, TF over GST control); with HSF1, 1.23 fold enrichment (6-mer frequency, TF over GST control); in the assay with SPIC, 1.27 fold enrichment (6-mer frequency, TF over GST control); with ELF4 it was 1.33 fold enrichment (6-mer frequency, TF over GST control); with ELK4, 1.3 fold enrichment (6-mer frequency, TF over GST control). Besides, the binding signal in the assay with ETV2 is 1.33 fold enrichment (6-mer frequency, TF over GST control); in the assay with ELF3, 1.4 fold enrichment (6-mer frequency, TF over GST control); in the assay with CRX it was 1.49 fold enrichment (6-mer frequency, TF over GST control); with ETV1 it was 1.4 fold enrichment (6-mer frequency, TF over GST control); with ERF, 1.3 fold enrichment (6-mer frequency, TF over GST control); in the assay with ETV3L it was 1.38 fold enrichment (6-mer frequency, TF over GST control). The binding signal with ETS2 was 1.42 fold enrichment (6-mer frequency, TF over GST control); with SPDEF, 1.35 fold enrichment (6-mer frequency, TF over GST control); with ETV7 it was 1.15 fold enrichment (6-mer frequency, TF over GST control); with ELF5, 1.31 fold enrichment (6-mer frequency, TF over GST control); with ETV3, 1.37 fold enrichment (6-mer frequency, TF over GST control); with ETV6, 1.32 fold enrichment (6-mer frequency, TF over GST control).

Values taken from paper PMC7862700, “An all-to-all approach to the identification of sequence-specific readers for epigenetic DNA modifications on cytosine”.
